Screens deposited in PubChem BioAssay by National Center for Advancing Translational Sciences (NCATS).
Hits are enriched below; roughly 12% of the tested compounds scored in any of these assays.
BAZ2B block = inhibitors of human BAZ2B bromodomain; AID 504333; AlphaScreen BAZ2B-H3K14Ac peptide displacement; Q9UIF8; 360,000 tested, 4.4% active; Potency, µM (doses to about 114 µM), hits mostly inhibitors; also: nearly all actives have a fitted effect of over 60% in size
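AlphaScreen luminescence quantifies BAZ2B engagement of H3K14Ac peptide; the protein and biotinylated peptide are both at 50 nM final, buffer PBS pH 7.4 with 0.01% Tween-20, all steps at room temperature.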
Sfp inh = inhibitors of Bacillus subtilis Sfp phosphopantetheinyl transferase; Q9F4F7; Biochemical Sfp PPTase activity, qHTS; Potency, µM, hits mostly inhibitors; 310,000 tested, 3.5% active; AID 1490;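 also: the enzyme is Sfp with the accession as filed and its product quenches rhodamine fluorescence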
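With Hepes-Na pH 7.6 buffer containing 10 mM MgCl2, Sfp (15 nM) modified BHQ-2-YbbR (12.5 uM) using rhodamine-CoA (5 uM). Two reads 30 minutes apart at 525/598 nm yielded each well's rate.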
HP1b chromo inh = blocks HP1-beta chromodomain binding to methylated histone tails; P83916; AlphaScreen HP1-beta / biotin-H3K9me3 peptide binding; Potency, µM (highest dose often 114 µM), usual class: inhibitors; 390,000 tested, 0.56% active; AID 540317; also: nearly all actives have a fitted effect of over 70% in size
Target sequence (P83916 whole entry, looked up): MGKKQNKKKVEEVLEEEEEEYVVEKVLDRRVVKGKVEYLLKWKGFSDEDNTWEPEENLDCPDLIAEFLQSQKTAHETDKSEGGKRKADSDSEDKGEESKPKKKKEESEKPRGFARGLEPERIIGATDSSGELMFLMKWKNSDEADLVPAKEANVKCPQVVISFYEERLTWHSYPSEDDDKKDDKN
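HP1-beta protein (50 nM final) preincubated 30 min at room temperature with biotinylated H3(1-18)K9me3 peptide (50 nM) in PBS pH 7.4, 0.01% Tween-20, then compound added for 30 min. AlphaScreen streptavidin donor/nickel chelate acceptor beads (10 ug/mL final), 30 min dark, luminescence read.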
JMJD2A Tudor = blocks the human JMJD2A Tudor domain; O75164; AlphaScreen JMJD2A-Tudor / H3K4me3 peptide binding; Potency, µM (series often up to 114 µM), actives largely listed as inhibitors; 390,000 tested, 4.4% active; also: nearly all actives have a fitted effect of over 50% in size
L3MBTL1 block = blocks human L3MBTL1 | Q9Y468 | 230,000 tested, 0.66% active | AlphaScreen L3MBTL1–H3K9me1 peptide binding | Potency, µM (doses to about 57.1 µM), actives largely listed as inhibitors; also: nearly all actives have a fitted effect of over 60% in size
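AlphaScreen assay: L3MBTL1 (50 nM final) was preincubated 30 min at room temperature with biotinylated H3(1-15)K9me1 peptide (75 nM final), then 30 min with library compounds; streptavidin donor and nickel chelate acceptor beads (10 ug/mL final) added, 30 min dark.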
G9a inh = blocks human histone lysine methyltransferase G9a; G9a H3K9 monomethylation, AlphaScreen, 2 h; Q96KQ7; Potency, µM (titrated, usually from 102 µM), actives largely listed as inhibitors; 350,000 tested, 8.8% active; also: nearly all actives have a fitted effect of over 75% in size
Target sequence (Q96KQ7 913-1193 limits assumed): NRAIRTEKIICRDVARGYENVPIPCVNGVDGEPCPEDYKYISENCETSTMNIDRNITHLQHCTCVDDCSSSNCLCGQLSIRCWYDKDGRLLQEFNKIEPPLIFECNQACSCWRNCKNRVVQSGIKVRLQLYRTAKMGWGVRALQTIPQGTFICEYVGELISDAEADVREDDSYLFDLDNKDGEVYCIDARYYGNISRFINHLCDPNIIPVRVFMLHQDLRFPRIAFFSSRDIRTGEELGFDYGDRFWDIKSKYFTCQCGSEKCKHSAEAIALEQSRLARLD
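Signal arises when biotinylated H3K9 peptide, once monomethylated, bridges streptavidin donor and antibody-captured acceptor beads. Enzyme at 20 nM was preincubated 15 min with test compounds; peptide 500 nM and SAM 20 uM then reacted for 2 h.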
Of the large screens only hits and unclear results are named; the others gave an inactive call. Calls follow the shape of the dose curve; as a rule, active = well fitted curve in the direction sought with a large enough effect; inconclusive = small, poorly fitted or top-dose-only effect, or another doubt; inactive = no such curve, though single readings can be large; an effect the other way counts as inactive or inconclusive.

COc1cc(NC(=S)Nc2cccnc2)cc(OC)c1	Sfp inh inconclusive, G9a inh 16µM
Cc1ccc(S(=O)(=O)NC(=O)NC2CCCC2)cc1	none (no result: BAZ2B block, HP1b chromo inh, JMJD2A Tudor, L3MBTL1 block)
COc1ccc(N2C(N)=C(C#N)C(c3cccnc3)C3=C2CC(C)(C)CC3=O)cc1 (configuration not stated)	G9a inh 11µM
Cc1ccc(S(=O)(=O)NC(=NC(C)C)c2ccccc2)cc1	none
Cc1ccc(C)c(NC(=S)Nc2ncccc2C)c1	BAZ2B block inconclusive, Sfp inh inconclusive, HP1b chromo inh inconclusive, JMJD2A Tudor 32µM, G9a inh 32µM
CC1Cc2cc(/C(O)=C3/C(=O)C(=O)N(CCCn4ccnc4)C3c3ccc([N+](=O)[O-])cc3)ccc2O1 (configuration not stated)	JMJD2A Tudor inconclusive (no result: BAZ2B block, Sfp inh, L3MBTL1 block, G9a inh)
CN(C(=O)c1nc(-c2cccc(F)c2)n2c1CCCCC2)c1ccccc1F	none (no result: Sfp inh, L3MBTL1 block)
Oc1ccccc1Nc1nc(NCc2ccccc2)c2ccccc2n1	BAZ2B block 25.1µM, Sfp inh 28.2µM, JMJD2A Tudor inconclusive (no result: G9a inh)
COC(=O)Nc1ccc(S(=O)(=O)N2CCN(C)CC2)cc1	JMJD2A Tudor 79µM, G9a inh inconclusive
CSc1nsc(SCC(=O)Nc2ccccc2C(=O)O)n1	BAZ2B block inconclusive, JMJD2A Tudor inconclusive, G9a inh 7.9µM (no result: L3MBTL1 block)
O=C(Nc1ccccc1)c1cccc(C(=O)Nc2ccccc2)n1	none (no result: L3MBTL1 block)
CCN(CC)c1ccc(NC(=O)COc2ccc(N(C)S(=O)(=O)c3cccs3)cc2)cc1	BAZ2B block 10µM, Sfp inh inconclusive, JMJD2A Tudor inconclusive, L3MBTL1 block inconclusive, G9a inh 7.9µM
CCCn1c(SCC(=O)C(C)(C)C)nc2ccccc21	Sfp inh 56.2µM, G9a inh 35.5µM
COc1ccc2[nH]c(=O)c(CN(Cc3ccccc3)Cc3nnnn3CC3CCCO3)cc2c1 (configuration not stated)	none
O=C(NNC(=S)NCc1ccco1)c1ccccc1Br	none (no result: L3MBTL1 block)
N#CCCn1c(=O)c(-c2ccc(Cl)cc2)nc2cnc(Oc3cccc(Cl)c3)nc21	none (no result: BAZ2B block, HP1b chromo inh, JMJD2A Tudor, L3MBTL1 block)
O=C1CCCc2cc3c(cc21)CCCC3	none (no result: BAZ2B block, Sfp inh, L3MBTL1 block, G9a inh)
Cc1cccc(Nc2nc(-c3sc(C)nc3C)cs2)c1	BAZ2B block inconclusive, HP1b chromo inh inconclusive, JMJD2A Tudor inconclusive, G9a inh inconclusive
COc1ccc(-n2c(Cc3ccccc3)nnc2SCc2ccc([N+](=O)[O-])cc2)cc1	BAZ2B block inconclusive, JMJD2A Tudor inconclusive, G9a inh 50.1µM
CC(=O)Nc1ccccc1-c1nc2ccccc2n(CC(=O)c2ccc(C)c(C)c2)c1=O	none (no result: Sfp inh, L3MBTL1 block)
CNc1cc(-c2ccccc2CN(C)C)ncn1	none (no result: BAZ2B block, HP1b chromo inh, JMJD2A Tudor, L3MBTL1 block)
S=c1[nH]nc(Cc2cccc3ccccc23)o1	JMJD2A Tudor 79µM, G9a inh 2.2µM
CC(=O)/C(=N/Nc1ccccc1C)N1CCOCC1	JMJD2A Tudor 56µM, G9a inh 1µM
CCN(CC)S(=O)(=O)c1ccc(N2CCOCC2)c(NS(=O)(=O)c2cccs2)c1	none (no result: Sfp inh)
O=C(CSc1nc(=O)n2ccccc2n1)Nc1cccc2ccccc12	JMJD2A Tudor inconclusive, G9a inh 50.1µM (no result: Sfp inh)
CS(=O)(=O)NCc1ccc(C(=O)O)cc1	none (no result: L3MBTL1 block)
COC(=O)/C(C#N)=C1/C=Cc2ccccc2N1C	none
O=C(CNC(=O)c1cccc(-n2cnnn2)c1)Nc1ccc(F)c(F)c1	JMJD2A Tudor 89µM, G9a inh inconclusive (no result: Sfp inh)
O=S(=O)(Nc1cc(C(F)(F)F)ccc1N1CCOCC1)c1ccc2ccccc2c1	G9a inh 50µM
CCN(CC)CCN1C(=O)C(=O)/C(=C(/O)c2c(C)[nH]c(C(=O)OC)c2C)C1c1ccc(OC)cc1 (configuration not stated)	G9a inh 79.4µM
CSc1cccc(NC(=O)c2[nH]c(C)c(C(C)=O)c2C)c1	BAZ2B block 50µM, HP1b chromo inh inconclusive, G9a inh inconclusive (no result: L3MBTL1 block)
COc1ccc(C)cc1-n1cnc2cc(C(=O)NC3CCCC3)ccc21	none (no result: Sfp inh, L3MBTL1 block)
